Data as given in PubChem BioAssay AID1733 (National Center for Advancing Translational Sciences (NCATS), 2009).
Records with an inconclusive call do not appear. Calls of active or inactive are those of the source. Calls come from the whole dose curve; as a rule, active = well fitted inhibition curve with a large enough effect; inconclusive = small, poorly fitted or top-dose-only effect; inactive = flat fitted curve, though single readings scatter.

target: Luciferin 4-monooxygenase (Photinus pyralis) (UniProt P08659); experiment: Counterscreen Assay for Enhancers of SMN2 Splice Variant Expression: Interaction with Luciferase Reporter; conditions: purified firefly luciferase, luminescence, 5 min; series mostly up to 51 µM
Description: NIH Chemical Genomics Center [NCGC] NIH Molecular Libraries Probe Production centers Network [MLPCN] MLPCN Grant: R03 MH084179-01 Assay Submitter (PI): Elliot Androphy NCGC Assay Overview: Spinal muscular atrophy (SMA) is caused by insufficient levels of the survival motor neuron protein SMN. The SMN locus on chromosome 5q13 contains two inverted copies of SMN called SMN1 and SMN2 which are 99% identical at the amino acid level. SMN1 is a fully functional protein and SMN2 skips exon 7 90% of the time. Skipping of exon 7 produces non-functional protein product. 10% of the SMN2 protein includes exon 7 and is fully functional. In the SMA disease state, mutations in the SMN1 locus are the cause of the disease state. Because only 10% of SMN2 is of the fully functional form, it is not sufficient to overcome the deficiency produced by the loss of the SMN1 product. A therapy that either increases the amount of SMN2 product made increases the inclusion of exon 7 has been proposed for the treatment of SMA. We have designed an assay to identify small molecules that can increase the amount of functional SMN2 product by appending a luciferase reporter gene after the native SMN2 gene, such that inclusion of exon 7 in the expressed product places the luciferase sequence in frame, thus generating functional luciferase enzyme. One potential source of false positives in the primary screening assay is stabilization of the reporter luciferase via direct binding. […]
NCGC Assay Protocol Summary: The primary screen utilizes a luciferase reporter gene assay, combining the promoter and splicing based cassettes in tandem with the major portion of the native SMN1 cDNA, and then transfected into HEK293 cells. […] Sequence, Parameter, Value, Description (1) Reagent, 2.5 uL, Enzyme in buffer (note A) (2) Compound, 23 nL, From stock solutions (3) Time, 5 minutes, Room temp (4) Reagent#2.5 ul, Luciferase detection reagent (note B) (5) Detector, 1 sec integrate, Luminescent read on Viewlux (note C) Sigma enzyme (1 mg) considered to be MW 61,000 diluted in 357 ul assay buffer to 50 uM stock. […]

Sequence of Luciferin 4-monooxygenase (Photinus pyralis) (P08659 whole entry, looked up, canonical isoform): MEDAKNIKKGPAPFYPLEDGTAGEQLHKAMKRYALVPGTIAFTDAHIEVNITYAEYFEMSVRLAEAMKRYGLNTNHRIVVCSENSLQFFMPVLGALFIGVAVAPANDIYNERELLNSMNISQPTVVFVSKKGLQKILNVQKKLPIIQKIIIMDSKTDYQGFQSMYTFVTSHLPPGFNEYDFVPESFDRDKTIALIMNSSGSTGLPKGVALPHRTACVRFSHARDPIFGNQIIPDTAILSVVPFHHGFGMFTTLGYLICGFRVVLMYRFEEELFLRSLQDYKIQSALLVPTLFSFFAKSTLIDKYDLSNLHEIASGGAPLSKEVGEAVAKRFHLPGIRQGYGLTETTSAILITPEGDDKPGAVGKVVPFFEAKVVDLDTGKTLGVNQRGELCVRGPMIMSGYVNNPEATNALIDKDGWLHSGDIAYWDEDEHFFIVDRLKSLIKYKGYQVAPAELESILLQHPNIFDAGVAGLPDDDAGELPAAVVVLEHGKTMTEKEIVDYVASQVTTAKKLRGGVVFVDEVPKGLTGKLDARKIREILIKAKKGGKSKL

| SMILES | Potency | activity change, negative = inhibition |
| --- | --- | --- |
| O=C(C1CCN(c2nc3ccc(Br)cc3s2)CC1)N1CCC2(CC1)OCCO2 | 7.08 µM (active) | – |
| C[C@@H]1O[C@@H](O[C@H]2C[C@@H](O)[C@]3(CO)[C@H]4[C@H](O)C[C@]5(C)[C@@H](C6COC(=O)C6)CC[C@]5(O)[C@@H]4CC[C@]3(O)C2)[C@H](O)[C@H](O)[C@H]1O (stereo partly drawn) | – | 13.4% [at 48.7 pM] (inactive) |
| CC[C@]1(O)CC(O[C@@H]2CC(N(C)C)C(O)C(C)O2)c2c(cc3c(c2O)C(=O)c2c(O)cccc2C3=O)C1C(=O)OC (stereo partly drawn) | inactive | – |
